Source: PubChem BioAssay (Broad Institute)
Only a selection was taken, and hits are over-represented in it overall.
IDE exosite inh – exo-site inhibitors of human IDE, primary screen, biochemical, fluorescence anisotropy, probe displacement. purified IDE, FL-6b probe fluorescence polarization; hits give low values. z-score at 20 µM. 17,000 compounds, 6.3% hits;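 active = z-score of -3 or lower, meaning strong loss of probe binding signal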;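 also: His-tagged human IDE residues 42-1019 made in E. coli with 30 nM FL-6b probe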
Target sequence (P14735 42-1019 limits assumed): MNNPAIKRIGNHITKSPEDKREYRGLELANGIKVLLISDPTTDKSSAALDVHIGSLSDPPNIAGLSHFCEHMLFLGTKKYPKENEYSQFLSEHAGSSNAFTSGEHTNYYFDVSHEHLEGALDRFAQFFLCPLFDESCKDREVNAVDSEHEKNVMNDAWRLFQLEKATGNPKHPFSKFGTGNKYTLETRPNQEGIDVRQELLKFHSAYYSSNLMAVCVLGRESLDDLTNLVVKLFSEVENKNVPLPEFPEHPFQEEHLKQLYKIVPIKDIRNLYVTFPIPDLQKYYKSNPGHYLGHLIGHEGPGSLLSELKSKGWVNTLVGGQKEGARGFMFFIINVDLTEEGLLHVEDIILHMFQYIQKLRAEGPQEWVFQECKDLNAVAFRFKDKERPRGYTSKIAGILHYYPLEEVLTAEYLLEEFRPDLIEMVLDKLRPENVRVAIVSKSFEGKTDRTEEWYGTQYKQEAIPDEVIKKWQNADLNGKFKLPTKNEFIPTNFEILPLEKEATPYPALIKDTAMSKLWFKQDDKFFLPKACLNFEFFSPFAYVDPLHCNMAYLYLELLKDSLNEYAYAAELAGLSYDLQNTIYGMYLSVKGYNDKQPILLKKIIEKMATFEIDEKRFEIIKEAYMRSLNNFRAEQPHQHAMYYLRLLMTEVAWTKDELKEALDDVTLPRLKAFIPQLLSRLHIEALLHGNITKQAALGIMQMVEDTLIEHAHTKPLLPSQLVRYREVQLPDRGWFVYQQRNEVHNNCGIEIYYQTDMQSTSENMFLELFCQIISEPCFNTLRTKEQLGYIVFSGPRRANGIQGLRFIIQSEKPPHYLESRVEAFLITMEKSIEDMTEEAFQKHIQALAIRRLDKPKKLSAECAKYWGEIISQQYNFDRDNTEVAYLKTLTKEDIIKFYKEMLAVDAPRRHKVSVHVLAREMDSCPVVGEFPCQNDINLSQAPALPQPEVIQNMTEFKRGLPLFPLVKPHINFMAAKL
An asterisk follows results filed as active.

SMILES	IDE exosite inh
Cc1cccc(-c2ccc([C@@H]3[C@@H](CO)N4C(=O)CN(C(=O)c5cccnc5)C[C@@H]34)cc2)c1	-13*
CCCC#Cc1ccc([C@@H]2[C@@H](CO)N3CCCCN(S(C)(=O)=O)C[C@H]23)cc1	2.2
CCCNC(=O)N1[C@@H]2c3cccc(=O)n3C[C@H]1[C@H](CO)[C@H]2C(=O)N1CCC(Cc2ccccc2)CC1	0.37
Cc1ccccc1-c1ccc(C2[C@H]3CNC[C@@H]2N3S(=O)(=O)Cc2ccccc2)cc1 (stereo partly specified)	-7.3*
CCCC#Cc1ccc([C@H]2[C@H](CO)N3C(=O)CN(C(=O)CN4CCOCC4)C[C@@H]23)cc1	1.2
OC[C@H]1[C@@H](c2ccc(-c3cccc(F)c3)cc2)[C@@H]2CN(CCC(F)(F)F)CCCCN12	1.3
COc1ccccc1NC(=O)C[C@H]1CC[C@H]2[C@@H](COc3ccc(NS(C)(=O)=O)cc3C(=O)N2C)O1	-6.1*
N#C[C@H]1N[C@H](CO)[C@@H]1c1ccc(C2=CCCC2)cc1	0.044
CC(C)(C)S(=O)N1Cc2cc(C(=O)NCc3ccc4c(c3)OCO4)nc(-c3cccc(-c4cccc(F)c4)c3)c2[C@@H]1CCO (stereo partly specified)	0.37
C[C@@H]1CN([C@H](C)CO)C(=O)c2cccc(NS(=O)(=O)c3cn(C)cn3)c2O[C@H]1CN(C)Cc1ccc(Oc2ccccc2)cc1	-1.7
O=C(Nc1cc(F)ccc1F)N[C@H]1CC[C@@H](CC(=O)N2CCc3ccccc3C2)O[C@@H]1CO	3.3
C[C@@H]1CN([C@@H](C)CO)C(=O)c2cc(NS(=O)(=O)c3ccc(Cl)cc3)ccc2O[C@@H](C)CCCCO[C@@H]1CN(C)C(=O)CCCN(C)C	1.7
N#C[C@H]1[C@@H](c2ccc(C#CC3CCCCC3)cc2)[C@H](CO)N1C(=O)c1cccc(F)c1	1.8
O=C(C1CC1)N1CC[C@@H]2[C@H]1c1cc(Br)ccc1N[C@@H]2CO	0.17
CNC(=O)C[C@@H]1CC[C@@H]2[C@@H](COc3ccc(NC(=O)c4ccccc4F)cc3C(=O)N2C)O1	-0.71
COCC(=O)N1[C@H](CO)[C@@H](c2ccccc2)C12CN(C(=O)c1ccccc1)C2	1.5
CC(=O)N1CCCCN2[C@H](C1)[C@@H](c1ccc(-c3ccc(C)cc3)cc1)[C@@H]2CO	-0.53
O=C(c1cccnc1)N1CC(=O)N2[C@H](CO)[C@H](c3ccc(/C=C/c4ccccc4)cc3)[C@@H]2C1	-10*
C[C@@H]1CN([C@H](C)CO)C(=O)CCCn2cc(nn2)CO[C@@H]1CN(C)C(=O)Nc1cccc(C(F)(F)F)c1	0.68
O=C(c1ccccc1F)N1CC(=O)N2[C@H](CO)[C@H](c3ccc(-c4ccccc4)cc3)[C@@H]2C1	0.12
CS(=O)(=O)N1[C@@H](CO)[C@@H](c2ccccc2)C12CN(Cc1cc(F)ccc1F)C2	-0.12
Cc1ccccc1-c1ccc(C2[C@H]3CNC[C@@H]2N3S(=O)(=O)c2cn(C)cn2)cc1 (stereo partly specified)	-4.9*
COCC(=O)N1CCCCN2[C@H](C1)[C@@H](c1ccc(C#Cc3ccc(OC)cc3)cc1)[C@@H]2CO	4.1
CN1CCCCN2[C@H](CO)[C@H](c3ccc(/C=C/c4ccccc4)cc3)[C@H]2C1	-3
COc1ccc(-c2ccc([C@H]3[C@@H](CO)N4C(=O)CN(C(=O)C5CCOCC5)C[C@@H]34)cc2)cc1	0.45
SMILES	IDE exosite inh
CC(C)C#Cc1ccc([C@H]2[C@H](CO)N3C(=O)CN(C(=O)c4ccccn4)C[C@@H]23)cc1	1.4
O=C(c1ccccn1)N1CC[C@@H]2[C@@H](CO)Nc3ccc(Br)cc3[C@@H]21	2.6
COc1ccc(-c2ccc([C@@H]3[C@@H](CO)N4C(=O)CN(C(=O)C5CCCC5)C[C@H]34)cc2)cc1	0.57
O=C(Nc1ccc(F)cc1)N1C[C@H]2[C@@H](c3ccccc31)[C@@H](CO)N2C(=O)c1ccncc1	3.1
CCC(=O)N1CC(=O)N2[C@@H](CO)[C@H](c3ccc(-c4ccccc4F)cc3)[C@@H]2C1	0.65
COc1ccc(-c2ccc([C@@H]3[C@@H](CO)N4C(=O)CN(C(=O)C5CCOCC5)C[C@@H]34)cc2)cc1	0.12
Cc1ccccc1-c1ccc([C@@H]2[C@@H](CO)N3C(=O)CN(C(=O)c4cccnc4)C[C@H]23)cc1	-3
Cc1noc(C)c1NC(=O)N[C@H]1C=C[C@H](CC(=O)Nc2ccc(-c3ccccc3)cc2)O[C@@H]1CO	-1.2
O=C1CN(Cc2ccc(F)cc2)C[C@@H]2[C@@H](c3ccc(-c4ccccc4F)cc3)[C@H](CO)N12	-0.17
COc1ccccc1-c1ccc2c(c1)O[C@@H](CN(C)CC1CCOCC1)[C@@H](C)CN([C@@H](C)CO)S2(=O)=O	0.31
CCC(=O)N1CCCCN2[C@@H](CO)[C@@H](c3ccc(C#CCOC)cc3)[C@@H]2C1	2.5
CCCC#Cc1ccc([C@@H]2[C@@H](CO)N3CCCCN(Cc4cncnc4)C[C@H]23)cc1	3.7
CCc1csc(N2[C@H](C#N)[C@@H](c3ccc(-c4ccc(F)cc4)cc3)[C@H]2CO)n1	3.5
O=C(NC1CCCCC1)N1CC(=O)N2[C@H](C1)[C@@H](c1ccc(-c3cccc(F)c3)cc1)[C@@H]2CO	-7.9*
C[C@@H]1CCCCO[C@@H](CN(C)C(=O)c2ccncc2)[C@H](C)CN([C@H](C)CO)C(=O)c2cc(NC(=O)CCC(F)(F)F)ccc2O1	-0.31
CC(C)CC#Cc1ccc([C@H]2[C@H](CO)N3C(=O)CN(S(=O)(=O)c4ccccc4)C[C@@H]23)cc1	1.8
Cc1cccc(-c2ccc([C@@H]3[C@@H](CO)N4CCCCN(S(=O)(=O)c5cn(C)cn5)C[C@H]34)cc2)c1	-0.7
CCC(=O)N1CCCCN2[C@H](CO)[C@@H](c3ccc(/C=C/c4ccccc4)cc3)[C@H]2C1	-2.6
Cc1ccccc1-c1ccc([C@@H]2[C@H]3CN(S(C)(=O)=O)CC(=O)N3[C@H]2CO)cc1	-5.1*
Cc1ccccc1-c1ccc([C@H]2[C@H]3CN(C(=O)Nc4ccccc4)CCCCN3[C@H]2CO)cc1	0.8
COC(=O)[C@@H]1[C@@H](CO)[C@@H]2Cn3c(ccc(-c4ccncc4)c3=O)[C@@H]2N1Cc1ccccc1F	0.086
CCS(=O)(=O)N1CCCCN2[C@@H](CO)[C@@H](c3ccc(-c4ccccc4C)cc3)[C@@H]2C1	-14*
COc1ccc(-c2ccc([C@H]3[C@H]4CN(C(=O)C5CC5)CC(=O)N4[C@H]3CO)cc2)cc1	-0.25
O=C(Nc1ccc(F)cc1)N1CCCCN2[C@H](CO)[C@@H](c3ccc(C#Cc4ccccc4)cc3)[C@@H]2C1	3.6
CCC(=O)N1CCCCN2[C@@H](CO)[C@H](c3ccc(C#Cc4ccccc4F)cc3)[C@@H]2C1	-3.9*
SMILES	IDE exosite inh
CCCN1[C@@H]2c3ccc(-c4ccncc4)c(=O)n3C[C@@H]2[C@@H](CO)[C@@H]1C(=O)NCCCN1CCOCC1	-0.78
Cc1ccccc1-c1ccc([C@H]2[C@@H](CO)N3CCCCN(C(=O)c4cccnc4)C[C@@H]23)cc1	-4.8*
COc1ccc(C#Cc2ccc([C@@H]3[C@H](CO)N4CCCCN(C(=O)Nc5ccccc5F)C[C@@H]34)cc2)cc1	3
O=C(NC1CCCC1)[C@@H]1[C@@H](CO)[C@@H]2Cn3c(cccc3=O)[C@@H]2N1CCc1ccccc1	-0.33
Cc1ccccc1-c1ccc([C@@H]2[C@@H](CO)N3C(=O)CN(C(=O)c4cccnc4)C[C@@H]23)cc1	-13*
CN1C(=O)c2cc(NC(=O)Nc3ccc(Cl)cc3)ccc2OC[C@H]2O[C@@H](CC(=O)NCCN3CCCCC3)CC[C@@H]21	-4.7*
